Experimental data as given in the supplement of paper PMC9694430.
Where a name gives a salt, the structure may show the parent alone.

Experiments:
Test in all cases: thermal shift delta Tm vs DMSO control; higher = stronger stabilization (binding)
Settings in all cases: 12.5 µM; protein concentration 2 µM
LOC_OS01G57100-cb003 = test system: LOC_OS01G57100-cb003
Outline: (§1)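 Rice kinase domain constructs, made in E. coli and purified, were placed in 96-well plates at 2 μM in 19.5 μl of 100 mM potassium phosphate pH 7.5, 150 mM NaCl, 10% glycerol and 5 × SYPRO Orange, with compound in DMSO. A temperature ramp from 25°C to 95°C at 0.05°C/s was used for differential scanning fluorimetry. The melting temperature shift is a triplicate mean compared with DMSO-only protein, derived from Boltzmann fits.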

LOC_OS01G60330-cb001 = test system: LOC_OS01G60330-cb001
Outline: as §1

LOC_OS01G60700-cb002 = test system: LOC_OS01G60700-cb002
Outline: as §1

LOC_OS01G63280-cb003 = test system: LOC_OS01G63280-cb003
Outline: as §1

LOC_OS01G67340-cb003 = test system: LOC_OS01G67340-cb003
Outline: as §1

LOC_OS01G70970-cb002 = test system: LOC_OS01G70970-cb002
Outline: as §1

LOC_OS02G07810-cb001 = test system: LOC_OS02G07810-cb001
Outline: as §1

LOC_OS02G08530-cb003 = test system: LOC_OS02G08530-cb003
Outline: as §1

LOC_OS02G14120-cb001 = test system: LOC_OS02G14120-cb001
Outline: as §1

LOC_OS02G17970-cb001 = test system: LOC_OS02G17970-cb001
Outline: as §1

LOC_OS02G45750-cb003 = test system: LOC_OS02G45750-cb003
Outline: as §1

LOC_OS02G54510-cb004 = test system: LOC_OS02G54510-cb004
Outline: as §1

LOC_OS03G04050-cb001 = test system: LOC_OS03G04050-cb001
Outline: as §1

LOC_OS03G12390-cb001 = test system: LOC_OS03G12390-cb001
Outline: as §1

LOC_OS03G27990-cb004 = test system: LOC_OS03G27990-cb004
Outline: as §1

LOC_OS03G50450-cb001 = test system: LOC_OS03G50450-cb001
Outline: as §1

LOC_OS03G50810-cb003 = test system: LOC_OS03G50810-cb003
Outline: as §1

LOC_OS04G35114-cb001 = test system: LOC_OS04G35114-cb001
Outline: as §1

LOC_OS04G38480-cb003 = test system: T1, LOC_OS04G38480-cb003
T1 sequence (whole entry): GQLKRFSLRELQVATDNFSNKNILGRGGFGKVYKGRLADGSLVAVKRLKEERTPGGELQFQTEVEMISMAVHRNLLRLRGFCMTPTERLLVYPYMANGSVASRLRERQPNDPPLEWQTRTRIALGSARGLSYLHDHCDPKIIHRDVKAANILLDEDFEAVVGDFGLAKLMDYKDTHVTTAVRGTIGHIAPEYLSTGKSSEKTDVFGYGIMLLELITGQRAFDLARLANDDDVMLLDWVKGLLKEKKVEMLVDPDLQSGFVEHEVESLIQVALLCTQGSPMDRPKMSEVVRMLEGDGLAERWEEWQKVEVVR
Outline: as §1

LOC_OS04G41100-cb001 = test system: T2, LOC_OS04G41100-cb001
T2 sequence (whole entry): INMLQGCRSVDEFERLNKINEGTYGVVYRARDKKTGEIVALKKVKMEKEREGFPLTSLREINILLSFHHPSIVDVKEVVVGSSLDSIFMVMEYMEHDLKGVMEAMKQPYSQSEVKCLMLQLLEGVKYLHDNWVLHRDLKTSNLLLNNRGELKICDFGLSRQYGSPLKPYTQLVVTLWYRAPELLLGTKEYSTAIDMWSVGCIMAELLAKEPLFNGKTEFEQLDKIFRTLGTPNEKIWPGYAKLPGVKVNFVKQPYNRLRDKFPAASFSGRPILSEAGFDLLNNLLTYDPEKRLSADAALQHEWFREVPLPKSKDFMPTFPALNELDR
Outline: as §1
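Note: purified Escherichia coli-expressed rice kinase domain construct.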

SMILES | thermal shift delta Tm (LOC_OS01G57100-cb003) [°C] | thermal shift delta Tm (LOC_OS01G60330-cb001) [°C] | thermal shift delta Tm (LOC_OS01G60700-cb002) [°C] | thermal shift delta Tm (LOC_OS01G63280-cb003) [°C] | thermal shift delta Tm (LOC_OS01G67340-cb003) [°C] | thermal shift delta Tm (LOC_OS01G70970-cb002) [°C] | thermal shift delta Tm (LOC_OS02G07810-cb001) [°C] | thermal shift delta Tm (LOC_OS02G08530-cb003) [°C] | thermal shift delta Tm (LOC_OS02G14120-cb001) [°C] | thermal shift delta Tm (LOC_OS02G17970-cb001) [°C] | thermal shift delta Tm (LOC_OS02G45750-cb003) [°C] | thermal shift delta Tm (LOC_OS02G54510-cb004) [°C] | thermal shift delta Tm (LOC_OS03G04050-cb001) [°C] | thermal shift delta Tm (LOC_OS03G12390-cb001) [°C] | thermal shift delta Tm (LOC_OS03G27990-cb004) [°C] | thermal shift delta Tm (LOC_OS03G50450-cb001) [°C] | thermal shift delta Tm (LOC_OS03G50810-cb003) [°C] | thermal shift delta Tm (LOC_OS04G35114-cb001) [°C] | thermal shift delta Tm (LOC_OS04G38480-cb003) [°C] | thermal shift delta Tm (LOC_OS04G41100-cb001) [°C]
CCN1CCN(Cc2ccc(-c3cc4c(N[C@H](C)c5ccccc5)ncnc4[nH]3)cc2)CC1 | 0.7 | 1.5 | 0.28 | 0.52 | -0.08 | 0.5 | 1.12 | 0.67 | 3.81 | 0.8 | 6.37 | 0.94 | -0.21 | 1.63 | 2.76 | 0.56 | 1.13 | 3.16 | 1.7 | 0.38
Cc1ccc(-n2nc(C(C)(C)C)cc2NC(=O)NCc2cc(F)ccc2Oc2ccc3c(cnn3CCO)c2)cc1 [Pexmetinib (ARRY-614)] | 1.23 | 2 | 0.83 | 6.58 | 0.87 | 0.6 | 0.69 | 0.78 | 4.57 | 1.52 | 0.81 | 2.56 | 0.65 | 1.05 | 0.31 | 0.02 | 0.36 | 0.41 | 1.51 | 1.43
CNC(=O)c1cc(Oc2ccc(NC(=O)Nc3ccc(Cl)c(C(F)(F)F)c3)cc2)ccn1 [Sorafenib Tosylate] | 4.07 | 3.91 | 1.77 | 9.15 | 0.52 | 1.83 | 2.2 | 1.92 | 3.45 | 1.56 | 2.62 | 1.95 | 0.83 | 1.41 | 0.39 | 0.77 | 1.06 | 0.98 | 2.2 | 1.53
CCN(C)S(=O)(=O)Nc1ccc(F)c(C(=O)c2c[nH]c3ncc(-c4cnc(C5CC5)nc4)cc23)c1F | 1.23 | 1.8 | 0.8 | 7.4 | 0.55 | 0.37 | 0.74 | 0.59 | -0.46 | 0.71 | 3.15 | 0.87 | 0.3 | 0.5 | 0.47 | 0.08 | 0.44 | 2.53 | 0.81 | 0.37
NC(=O)c1ncn([C@@H]2O[C@H](CO)[C@@H](O)[C@H]2O)c1N [AICAR (Acadesine)] | 1.35 | 0.61 | 0.92 | 0.73 | -0.25 | 0.13 | 1.21 | 0.52 | 0.21 | 0.71 | 0.81 | 0.42 | 0.68 | 0.15 | 0.5 | 0.66 | 0.55 | 0.59 | 0.31 | 0.46
CO[C@H]1C[C@@H]2CC[C@@H](C)[C@@](O)(O2)C(=O)C(=O)N2CCCC[C@H]2C(=O)O[C@H]([C@H](C)C[C@@H]2CC[C@@H](OC(=O)C(C)(CO)CO)[C@H](OC)C2)CC(=O)[C@H](C)/C=C(\C)[C@@H](O)[C@@H](OC)C(=O)[C@H](C)C[C@H](C)/C=C/C=C/C=C/1C | 1.06 | 1.91 | 0.66 | 0.23 | -0.48 | 0.3 | 0.33 | 0.57 | 0.93 | 0.36 | 0.69 | -0.04 | 0.5 | -0.26 | 0.07 | 0.44 | -0.05 | -0.13 | 1.42 | 0.7
